Results filed as inconclusive are left out. The source made the active and inactive calls. Calls follow the shape of the dose curve; as a rule, active = well fitted cell-killing curve with a large enough effect; inconclusive = small, poorly fitted or top-dose-only effect, or effect the other way; inactive = flat fitted curve, though single readings scatter.
What was measured:
Assay in all cases: Primary qHTS to identify gynecologic anti-cancer compounds using libraries of approved drugs and bioactive compounds (AID 1345084); also: nearly all actives have a fitted effect of over 55% in size
[1] = tested on: C33A; conditions: Gynecologic cancer cell panel viability, ATPlite luminescence, 48 h; series mostly up to 57.5 µM
Summary of the method: (§1)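 In this quantitative HTS, cell killing is estimated from loss of ATP-dependent luciferase light. Cells see five compound concentrations over a 48 h exposure.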

[2] = tested on: CAOV3; conditions: Gynecologic cancer cell panel viability, ATPlite luminescence, 48 h; series mostly up to 57.5 µM
Summary of the method: as §1

[3] = tested on: Es-2; conditions: Gynecologic cancer cell panel viability, ATPlite luminescence, 48 h; series mostly up to 57.5 µM
Summary of the method: as §1

[4] = tested on: CASKI; conditions: Gynecologic cancer cell panel viability, ATPlite luminescence, 48 h; series mostly up to 57.5 µM
Summary of the method: as §1

[5] = tested on: Hek293T; conditions: Gynecologic cancer cell panel viability, ATPlite luminescence, 48 h, control line for the selectivity index; series mostly up to 57.5 µM
Summary of the method: as §1

[6] = tested on: HeLa; conditions: Gynecologic cancer cell panel viability, ATPlite luminescence, 48 h; series mostly up to 57.5 µM
Summary of the method: as §1
% is scaled to controls: 0 for no effect and ±100 for the full control effect; potency is read from the fitted curve at half-maximal effect.

CC(C)(C)Nc1nc(Nc2ccc(C(N)=O)cc2)cc(N)c1C#N
inactive: Potency [2] | Potency [3]
active: Potency [1] 25.1 µM

CC1(C)CC[C@@]2(C(=O)O[C@@H]3O[C@H](CO)[C@@H](O)[C@H](O)[C@H]3O)C(C1)C1=CCC3[C@@]4(C)CC[C@@H](O[C@@H]5O[C@H](C(=O)O)[C@@H](O[C@@H]6OC[C@@H](O)[C@H](O)[C@H]6O)[C@H](O[C@@H]6OC[C@](O)(CO)[C@H]6O)[C@H]5O)C(C)(C)C4CC[C@@]3(C)[C@]1(C)C[C@H]2O (some centres undefined)
inactive: activity change, negative = cytotoxicity [1] -0.239% [at 11.6 µM] | activity change, negative = cytotoxicity [2] -43.7% [at 11.6 µM] | activity change, negative = cytotoxicity [4] -25.1% [at 11.6 µM] | activity change, negative = cytotoxicity [3] -7.12% [at 11.6 µM] | activity change, negative = cytotoxicity [5] 3.52% [at 11.6 µM]

C=CC(C)(C)c1[nH]c2cc3c(cc2c1CC1NC(=O)C2=CCCN2C1=O)C=CC(C)(C)O3 (centres undefined)
inactive: Potency [1] | Potency [2] | Potency [4] | Potency [6] | Potency [5]

C=C1C(=O)O[C@@H]2C/C(C)=C\C(=O)/C=C(\C)[C@@H](OC(=O)/C(C)=C\C)[C@H](O)[C@@H]12
active: Potency [1] 10 µM | Potency [2] 7.94 µM | Potency [3] 4.47 µM | Potency [5] 7.94 µM
inactive: Potency [4]

COc1ccc2c(OC)c3ccoc3nc2c1OC
inactive: Potency [1] | Potency [2] | Potency [4] | Potency [3] | Potency [5]

CC(=O)O[C@H]1C(=O)[C@@]2(C)[C@H]([C@H](OC(=O)c3ccccc3)[C@]3(O)C[C@H](OC(=O)[C@H](O)[C@@H](NC(=O)c4ccccc4)c4ccccc4)C(C)=C1C3(C)C)[C@]1(OC(C)=O)CO[C@@H]1C[C@@H]2O
inactive: activity change, negative = cytotoxicity [1] -4.13% [at 11.6 µM] | activity change, negative = cytotoxicity [2] -17.1% [at 11.6 µM]
active: Potency [3] 0.126 µM | Potency [6] 0.0316 µM

CC(=O)OC1/C(C)=C/C(=O)C(OC(C)=O)C(C)(C)/C=C/C(C)C(=O)C2(OC(C)=O)CC(C)C(OC(=O)c3ccccc3)C12 (centres undefined)
inactive: Potency [1] | Potency [2] | Potency [4] | Potency [6] | Potency [5]

Cc1cnc(Nc2ccc(F)cc2Cl)nc1-c1c[nH]c(C(=O)NC(CO)c2cccc(Cl)c2)c1 (centres undefined)
inactive: Potency [1] | Potency [2] | Potency [4] | Potency [3] | Potency [5]

COc1ncc2cc(C(=O)Nc3cc(C(=O)NCc4cccc(Cl)c4)ccc3Cl)c(=O)[nH]c2n1
inactive: Potency [1] | Potency [2] | Potency [4] | Potency [3] | Potency [5]

COC(=O)N(C)c1c(N)nc(-c2nn(Cc3ccccc3F)c3ncccc23)nc1N
inactive: Potency [1] | Potency [2] | Potency [4] | Potency [3] | Potency [6] | Potency [5]

COc1cc2c(cc1OC)N1C(=O)C[C@]34C=CCN5CC[C@@H]2[C@@H](CC3)[C@]514
inactive: Potency [1] | Potency [2] | Potency [3] | Potency [6] | Potency [5]

CC[C@@H](N)CNc1ccnc(-c2cc(-c3cnn(C)c3)ccc2O)n1
inactive: Potency [2]
active: Potency [1] 8.91 µM | Potency [4] 3.98 µM | Potency [3] 20 µM | Potency [5] 11.2 µM

N#Cc1ccc(-c2cnc3[nH]cc(NC(=O)c4cccnc4)c3c2)cc1
inactive: Potency [1] | Potency [2] | Potency [4] | Potency [5]

Cc1cc(Nc2ccc(NC(=O)c3ccc(Nc4ccnc5ccccc45)cc3)cc2)nc(N)n1
active: Potency [1] 5.62 µM | Potency [2] 2.24 µM | Potency [4] 3.55 µM | Potency [6] 11.2 µM | Potency [5] 25.1 µM

CCCCNc1ccc(-c2ccc(CN3CCOCC3)cn2)c(NC2CCC(O)CC2)c1 (centres undefined)
active: Potency [2] 1.78 µM
inactive: Potency [1] | Potency [4] | Potency [3] | Potency [5]

O=C(Cc1ccc(-c2ccccc2)cc1)NC1CCC1
inactive: Potency [1] | Potency [2] | Potency [4] | Potency [3] | Potency [6] | Potency [5]

CC1(C)CC[C@]2(C(=O)O[C@@H]3O[C@H](CO)[C@@H](O)[C@H](O)[C@H]3O)CC[C@]3(C)C(=CCC4[C@@]5(C)C[C@@H](O)[C@H](O)[C@@](C)(CO)C5CC[C@]43C)C2[C@@H]1O (some centres undefined)
inactive: Potency [1] | Potency [2] | Potency [4] | Potency [6] | Potency [5]

O=C(NOCC(O)CO)c1ccc(F)c(F)c1Nc1ccc(I)cc1F (centres undefined)
inactive: Potency [1] | Potency [2] | Potency [4] | Potency [6] | Potency [5]

CC(=O)O[C@@](C)(C(=O)/C=C/C(C)(C)O)[C@H]1[C@H](O)C[C@@]2(C)[C@@H]3CC=C4[C@@H](C=C(O)C(=O)C4(C)C)[C@]3(C)C(=O)C[C@]12C
active: Potency [2] 0.282 µM | Potency [4] 4.47 µM | Potency [6] 2.51 µM
inactive: Potency [1]

CCN1CCN(Cc2ccc(Nc3ncc(F)c(-c4cc(F)c5nc(C)n(C(C)C)c5c4)n3)nc2)CC1
inactive: Potency [1] | Potency [2] | Potency [4] | Potency [3] | Potency [5]

Cc1ccc(-c2ccc3ncc4c(c3n2)n(C2CCN(C(=O)[C@H](C)O)CC2)c(=O)n4C)cn1
active: Potency [1] 0.282 µM | Potency [2] 0.708 µM | Potency [4] 0.794 µM | Potency [6] 1 µM | Potency [5] 0.355 µM

C/C=C1\[C@H](O[C@@H]2O[C@H](CO)[C@@H](O)[C@H](O)[C@H]2O)OC=C2C(=O)OCCc3ccc(O)c(c3)Oc3ccc(cc3)CCOC(=O)C[C@H]21
inactive: Potency [1] | Potency [2] | Potency [3] | Potency [6] | Potency [5]

NC(=O)[C@H]1CCS[C@@H]2C[C@]3(CCCN3C(=O)Cc3ccc(NC(=O)COc4ccc(Cl)cc4Cl)cc3)C(=O)N12
inactive: Potency [1] | Potency [2] | Potency [3]
active: Potency [6] 31.6 µM

C=C(C(=O)OC)C1C(O)CC2(C)C(O)CCC(=O)C2C1O (centres undefined)
inactive: Potency [1] | Potency [2] | Potency [4] | Potency [5]

COc1cc(O)cc(C)c1C(=O)O[C@@H]1[C@H](O)[C@@H](CO)O[C@H]1n1ccc(=O)[nH]c1=O
inactive: Potency [1] | Potency [2] | Potency [4] | Potency [6]

COC(=O)N[C@@H](C)CNc1nccc(-c2cn(C(C)C)nc2-c2cc(Cl)cc(NS(C)(=O)=O)c2F)n1
inactive: Potency [1] | Potency [2] | Potency [4] | Potency [6] | Potency [5]

C=C(C)C(=O)O[C@H]1C[C@@](C)(O)C(=O)CC(O)/C(C)=C\[C@H]2OC(=O)C(=C)[C@H]12 (some centres undefined)
inactive: Potency [1] | Potency [2] | Potency [4] | Potency [6] | Potency [5]

Cc1c(CN2CCN(C(=O)C(C)O)CC2)sc2c(N3CCOCC3)nc(-c3cnc(N)nc3)nc12 (centres undefined)
active: Potency [1] 2 µM | Potency [2] 1.41 µM | Potency [4] 1.26 µM | Potency [5] 0.891 µM

O=C(NCc1cccc(O)c1)Nc1nc(-c2ccncc2)cs1
inactive: Potency [1] | Potency [2] | Potency [4] | Potency [3] | Potency [5]

COCCN1CCN(Cc2ccc(-c3n[nH]c4c3C(=O)c3c(NC(=O)NN5CCOCC5)cccc3-4)cc2)CC1
active: Potency [4] 0.282 µM | Potency [3] 0.316 µM | Potency [5] 0.178 µM
inactive: Potency [1] | Potency [2]

Cc1c(NC(=O)c2cc(C(N)=O)nc3cc(F)ccc23)c(C(F)(F)F)nn1Cc1ccc(C#N)cc1
inactive: Potency [1] | Potency [2] | Potency [4] | Potency [3] | Potency [5]

CC(C)c1cccc2c(-c3ccccc3)cc(-c3ccc(-c4ccc(C(=O)O)cc4)[nH]3)nc12
inactive: Potency [1] | Potency [2] | Potency [3] | Potency [6] | Potency [5]

COc1c2c(c(C)c3c1C(=O)OC3)OC1(C)CC(O)C(C(C)(C)O)C(C)(CCC(=O)O)C1C2 (centres undefined)
inactive: Potency [1] | Potency [2] | Potency [4] | Potency [3] | Potency [5]

CNC(=O)c1ccccc1Nc1cc(Nc2ccc(N3CCOCC3)cc2OC)ncc1C(F)(F)F
inactive: Potency [1] | Potency [2] | Potency [4] | Potency [3] | Potency [5]

C(#Cc1nc2ncccc2nc1OCCN1CCCC1)c1ccccc1
active: Potency [1] 7.08 µM | Potency [2] 7.08 µM | Potency [4] 17.8 µM | Potency [3] 3.55 µM | Potency [5] 10 µM

COC(C(=O)N1Cc2[nH]nc(NC(=O)c3ccc(N4CCN(C)CC4)cc3)c2C1)c1ccccc1 (centres undefined)
active: Potency [2] 1.41 µM
inactive: Potency [1] | Potency [3]

CN1C2CCC1CC(OC(=O)[C@H](CO)c1ccccc1)C2 (some centres undefined)
inactive: Potency [1] | Potency [2] | Potency [4] | Potency [5]

CC(=O)O[C@@H]1C[C@H](O)[C@@]23CO[C@H](O)[C@]1(C)C2C[C@@H](O)[C@]1(C)C3C(=O)[C@H](OC(C)=O)[C@@]2(C)[C@H](c3ccoc3)C[C@H]3O[C@]321 (some centres undefined)
inactive: Potency [4]
active: Potency [1] 1.12 µM | Potency [2] 1.12 µM | Potency [3] 0.501 µM | Potency [5] 2.51 µM

C/C=C/C=C/[C@@H]1O[C@](O)([C@H](CC)C(=O)NC/C=C/C=C(\C)[C@@H](OC)[C@@H](C)C2OC(/C=C/C=C/C=C(\C)C(=O)c3c(O)cc[nH]c3=O)[C@H](O)[C@@H]2O)[C@H](O)[C@H](O)C1(C)C (some centres undefined)
inactive: Potency [1] | Potency [2] | Potency [4] | Potency [3] | Potency [6] | Potency [5]

CO[C@H]1C[C@@H]2CC[C@@H](C)[C@@](O)(O2)C(=O)C(=O)N2CCCC[C@H]2C(=O)O[C@H]([C@H](C)C[C@@H]2CC[C@@H](OP(C)(C)=O)[C@H](OC)C2)CC(=O)[C@H](C)/C=C(\C)[C@@H](O)[C@@H](OC)C(=O)[C@H](C)C[C@H](C)/C=C/C=C/C=C/1C
inactive: Potency [1] | Potency [2] | Potency [3] | Potency [6]

Cc1c(F)cc(C(=O)NC2CC2)cc1-c1c(F)cn2c(C(C)(C)C)nnc2c1F
inactive: Potency [1] | Potency [2] | Potency [3] | Potency [6] | Potency [5]

NC(=O)c1cnc(NCCc2ccc(O)c(Cl)c2)nc1NCc1ccccc1
inactive: Potency [1] | Potency [2]
active: Potency [3] 15.8 µM | Potency [6] 25.1 µM | Potency [5] 20 µM

Cc1cc(C(=O)N2Cc3cnn(C)c3Nc3ccccc32)ccc1CNC(=O)N1CCC[C@H]1C(=S)N1CCCN(C)CC1
inactive: Potency [1] | Potency [2] | Potency [3] | Potency [6] | Potency [5]

CCN1CCN(Cc2ccc(NC(=O)c3ccc(C)c(/C=C/c4cnc5[nH]ccc5c4OC)c3)cc2C(F)(F)F)CC1
active: Potency [1] 14.1 µM | Potency [4] 12.6 µM | Potency [3] 10 µM | Potency [6] 15.8 µM

Reference: PubChem BioAssay (NCATS)
